Screens deposited in PubChem BioAssay by National Center for Advancing Translational Sciences (NCATS).
An excerpt weighted towards active compounds, which were near 11% of everything screened.
HP1b binding inh = inhibitors of HP1-beta chromodomain binding to methylated histone tails; P83916; AlphaScreen HP1-beta / biotin-H3K9me3 peptide binding; Potency, µM (titrated, usually from 114 µM), inactives show top-dose activity change, negative = inhibition, usual class: inhibitors; 390,000 tested, 0.56% active; also: nearly all actives have a fitted effect of over 70% in size
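HP1-beta protein (50 nM final) preincubated 30 min at room temperature with biotinylated H3(1-18)K9me3 peptide (50 nM) in PBS pH 7.4, 0.01% Tween-20, then compound added for 30 min. AlphaScreen streptavidin donor/nickel chelate acceptor beads (10 ug/mL final), 30 min dark, luminescence read.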
BAZ2B block = inhibitors of human BAZ2B bromodomain. 360,000 tested, 4.4% active. Q9UIF8. AlphaScreen BAZ2B-H3K14Ac peptide displacement. Potency, µM (doses to about 114 µM), for inactives: at the highest dose activity change, negative = inhibition, usual class: inhibitors; also: % is scaled to controls: 0 for no effect and ±100 for the full control effect; nearly all actives have a fitted effect of over 60% in size
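Protein-peptide AlphaScreen: BAZ2B 50 nM, b-H3K14Ac 50 nM, 1x PBS pH 7.4 + 0.01% Tween-20. Preincubation 30 min RT; cpd 30 min RT (top 110 uM); beads 20 min RT, light-protected.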
L3MBTL1 inh = inhibitors of human L3MBTL1. Q9Y468. AlphaScreen L3MBTL1–H3K9me1 peptide binding. Potency, µM (highest dose often 57.1 µM), for the others: top-dose activity, negative = inhibition, usual class: inhibitors. 230,000 tested, 0.66% active. AID 485360; also: % is scaled to controls: 0 for no effect and ±100 for the full control effect; nearly all actives have a fitted effect of over 60% in size
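AlphaScreen assay: L3MBTL1 (50 nM final) was preincubated 30 min at room temperature with biotinylated H3(1-15)K9me1 peptide (75 nM final), then 30 min with library compounds; streptavidin donor and nickel chelate acceptor beads (10 ug/mL final) added, 30 min dark.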
G9a block = blocks human histone lysine methyltransferase G9a. Potency, µM (series often up to 102 µM), inactives show at the highest dose activity, negative = inhibition, actives largely listed as inhibitors. AID 504332. G9a H3K9 monomethylation, AlphaScreen, 2 h. 350,000 tested, 8.8% active; also: % is scaled to controls: 0 for no effect and ±100 for the full control effect; nearly all actives have a fitted effect of over 75% in size
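AlphaScreen detection with an anti-monomethyl H3K9 antibody quantified product after a 2 h room-temperature reaction containing 500 nM biotinylated H3K9 peptide, 20 µM SAM and 20 nM enzyme, which had been preincubated 15 min with compound.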
JMJD2A Tudor inh = inhibitors of human JMJD2A Tudor domain. AID 504339. 390,000 tested, 4.4% active. AlphaScreen JMJD2A-Tudor / H3K4me3 peptide binding. Potency, µM (series often up to 114 µM), inactives show at the top dose activity change, negative = inhibition, most hits filed as inhibitors; also: % is scaled to controls: 0 for no effect and ±100 for the full control effect; nearly all actives have a fitted effect of over 50% in size
Target sequence (O75164 whole entry, looked up, the tested form may be a part): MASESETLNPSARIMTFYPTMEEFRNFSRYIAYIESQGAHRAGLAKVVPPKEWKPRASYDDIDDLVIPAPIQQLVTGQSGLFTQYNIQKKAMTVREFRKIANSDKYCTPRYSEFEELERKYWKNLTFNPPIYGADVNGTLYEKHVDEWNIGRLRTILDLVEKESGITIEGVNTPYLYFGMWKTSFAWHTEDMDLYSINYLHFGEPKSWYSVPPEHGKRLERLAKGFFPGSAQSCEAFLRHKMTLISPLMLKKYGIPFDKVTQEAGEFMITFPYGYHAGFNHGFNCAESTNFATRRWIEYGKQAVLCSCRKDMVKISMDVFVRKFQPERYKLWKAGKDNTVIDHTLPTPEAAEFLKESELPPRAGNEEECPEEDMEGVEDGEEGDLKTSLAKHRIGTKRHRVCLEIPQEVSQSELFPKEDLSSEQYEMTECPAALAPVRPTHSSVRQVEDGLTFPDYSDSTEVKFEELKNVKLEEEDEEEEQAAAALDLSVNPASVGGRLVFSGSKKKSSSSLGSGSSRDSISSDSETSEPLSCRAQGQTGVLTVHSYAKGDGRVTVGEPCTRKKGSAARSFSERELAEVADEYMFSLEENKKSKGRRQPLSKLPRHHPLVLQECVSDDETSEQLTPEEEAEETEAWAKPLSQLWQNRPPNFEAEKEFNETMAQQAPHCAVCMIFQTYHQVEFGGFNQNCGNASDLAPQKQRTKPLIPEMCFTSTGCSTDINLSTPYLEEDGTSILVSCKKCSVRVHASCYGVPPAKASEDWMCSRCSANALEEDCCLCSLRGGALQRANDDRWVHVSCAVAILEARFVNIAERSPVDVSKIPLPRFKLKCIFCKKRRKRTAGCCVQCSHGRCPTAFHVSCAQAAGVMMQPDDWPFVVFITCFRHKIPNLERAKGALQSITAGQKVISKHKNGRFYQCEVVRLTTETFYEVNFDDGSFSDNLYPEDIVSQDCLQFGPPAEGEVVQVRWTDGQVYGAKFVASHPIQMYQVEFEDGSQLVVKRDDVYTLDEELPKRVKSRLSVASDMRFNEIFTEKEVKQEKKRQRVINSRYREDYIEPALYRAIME
Active calls of the source: *; ? = inconclusive; · = no result shown; ! = not confirmed by another sample; [ ] = remark or other dose. Calls follow the shape of the dose curve; as a rule, active = well fitted inhibition curve with a large enough effect; inconclusive = small, poorly fitted or top-dose-only effect; inactive = no such curve, though single readings can be large or run the other way. Potency is read from the fitted curve at half-maximal effect.

SMILES	HP1b binding inh	BAZ2B block	L3MBTL1 inh	G9a block	JMJD2A Tudor inh
Nc1ncnc2c1ncn2[C@@H]1O[C@H](COP(=O)(O)CP(=O)(O)OP(=O)(O)O)[C@@H](O)[C@H]1O	·	·	·	12.6µM*!	·
OCCN(Cc1ccccc1)Cc1cccc(F)c1	?	44.7µM*	-3.6%[11.4 µM]	7.08µM*	7.08µM*
O=C(Nc1ccc2c(c1)OCO2)c1cccn(Cc2ccccc2)c1=O	40.7%	-2.2%	·	-30.7%[59 µM]	-2.9%
Cc1cscn1	69.5%	8.4%	0.7%	9.6%[0.501 µM]	-9.0%
Cc1cc(=O)n2[nH]c(C)cc2n1	61.2%	4.9%	·	-34.3%	-6.8%[11.4 µM]
CCN1C[C@@]2(COC)C3[C@@H](OC)C4[C@@H]1C3([C@@H]1C[C@]3(O)[C@H](OC(=O)c5ccccc5)[C@@H]1[C@]4(OC(C)=O)[C@@H](O)[C@@H]3OC)[C@H](OC)C[C@H]2O	·	·	·	21.4%[59 µM]	·
CC(Nc1cc(C)cc(C)c1)=[N+](C)CCNS(=O)(=O)c1ccc(Cl)cc1	18.1%	-12.4%	·	8.91µM*	?
CCCCCCC(C)(C)c1cc(OC)c2c(c1)OC(C)(C)[C@@H]1CC=C(C)C[C@@H]21	·	·	·	14.6%[59 µM]	·
CCC(C)C(=O)OC1C[C@@]2(C)C(c3ccoc3)OC(=O)CC23OC2(C)OC34C(OC(=O)C(C)C)[C@]3(O)C(OC(=O)C5(C)OC5C)[C@]5(C)CC3(O)[C@](C)(C5CC(=O)OC)C14O2 (stereo not given in full)	·	·	·	-44.8%[2.33 µM]	·
O=c1[nH]c(=S)n(Cc2ccco2)c(O)c1C=NCc1cccs1	?	5.01µM*	·	3.55µM*	?
CN(C)CCC=C1c2ccccc2CCc2ccccc21	15.2%	-29.6%	-22.8%	-19.7%[59 µM]	-2.9%
CSc1ncc(/C=C2/C(=O)NC(=O)N(c3ccc(C(C)C)cc3)C2=O)cn1	-15.1%	-11.9%	4.1%	7.94µM*	?
CCCCn1c(O)c(C(C)=NCCN2CCCCC2)c(=O)[nH]c1=O	16.3%	-2.2%	-7.9%	28.2µM*	-20.0%
COc1ccccc1CN1CCCC(C(=O)c2ccccc2SC)C1 (stereo not given)	15.1%	-16.7%	-24.1%	·	-26.3%
Cc1cc(C=C2C(=O)N(C)C(=S)N(C)C2=O)c(C)n1C1CCCCC1	7.0%	?	-14.1%	35.5µM*	-35.5%
COc1cc2c(cc1/C=C/[N+](=O)[O-])OCO2	44.4%	-29.9%	·	?	-22.8%
O=C(CN1CCCCC1)NNC(=O)c1cccc(Br)c1	46.9%	2.2%	·	15.0%	-16.2%
O=C(O)CN1C(=O)CN=C(c2ccccn2)c2cc(Cl)ccc21	48.9%	50.1µM*	19.8%	-32.5%	25.1µM*
Cc1ccc(-c2nc(CN3C(=O)CN=C(c4ccccc4Cl)c4cc(Cl)ccc43)c(C)o2)cc1	17.0%	1.8%	·	-8.3%[59 µM]	-12.9%
O=C1C=CC2C3C(=O)N(c4ccccc4)C(=O)C3C1N2Cc1ccccc1 (stereo not given)	43.5%	·	·	·	-3.5%
Cc1ccc(/C=C2\C(=O)NC(=O)N(Cc3ccccc3Cl)C2=O)o1	16.7%	31.6µM*	-25.1%	12.6µM*	-13.6%
COc1ccc(S(=O)(=O)N2CCOCC2)cc1NC(=O)COC(=O)Cc1ccccc1	14.2%	·	1.7%	·	-4.6%
CCC(C)N1CCN(C(=O)COc2ccc3ccccc3c2)CC1 (stereo not given)	50.1µM*	17.8µM*	·	1.78µM*	2.82µM*
CCN1C(=O)N(CC)C(=O)C2(Cc3ccccc3N3CCN(c4ccccc4)CC32)C1=O (stereo not given)	42.0%	?	-12.1%	2µM*	-22.3%
CCn1c(C)[n+](CC(O)COCC2CC=CCC2)c2ccccc21 (stereo not given)	12.8%	-1.5%	·	10µM*	?
SMILES	HP1b binding inh	BAZ2B block	L3MBTL1 inh	G9a block	JMJD2A Tudor inh
COC(=O)[C@H]1[C@H]2C[C@@H]3c4[nH]c5cc(OC)ccc5c4CCN3C[C@H]2C[C@@H](OC(=O)/C=C/c2cc(OC)c(OC)c(OC)c2)[C@@H]1OC	-22.4%	?	?	8.91µM*	28.2µM*
CCC(C)N1C(=O)/C(=C\c2cnc(N(C)C)nc2)C(=O)NC1=S (stereo not given)	-0.8%	?	-4.5%[11.4 µM]	7.94µM*	?
CCCCCCCCCOc1ccc2[nH]cc(CCN)c2c1	·	35.5µM*	·	15.8µM*!	·
COc1ccccc1CCNCc1ccc(OC)c(OC)c1OC	-34.6%	39.8µM*	10.8%	·	20µM*
O=C(O)c1ccc([N+](=O)[O-])c([N+](=O)[O-])c1	-12.8%	·	·	·	-20.7%
O=c1c2ccccc2[se]n1-c1ccccc1	?	1.41µM*	-6.0%	1.41µM*!	8.91µM*
OCc1cccc[n+]1CCc1ccccc1	41.2%	·	·	·	-10.4%
Cc1cc(C)n(-c2nc3nonc3nc2Nc2cccc(C)c2C)n1	43.6%	-1.4%	3.1%	13.1%[59 µM]	-19.0%
CCCCCn1c(=O)c(C(=O)Nc2cnccn2)c(O)c2ccccc21	8.9%	13.9%	6.1%	·	44.7µM*
CC(=O)NS(=O)(=O)c1ccc(NC(=O)c2cccn(Cc3ccc(Cl)cc3)c2=O)cc1	29.0%[57 µM]	2.0%	·	-27.3%[59 µM]	1.0%
N#CC(C#N)=Cc1ccc(C=C(C#N)C#N)cc1	26.2%	-22.7%	-10.1%	50.1µM*	-14.4%
Cc1ccc(C=C2C(Cl)=C(Cl)C(Cl)=C2Cl)cc1	15.8µM*	20µM*	3.16µM*	8.91µM*	14.1µM*
CN1/C(=C\C=C2C(=O)NC(=O)NC2=O)C(C)(C)c2ccccc21	37.5%	-12.0%	·	18.3%[59 µM]	4.5%
Cc1ccc(-c2cn3c(=S)[nH]nc3s2)cc1	70.8µM*	79.4µM*	4.6%	1µM*	0.708µM*
CSc1ccc(CN2CCN(C(=O)Cc3ccccc3)CC2)cc1	?	·	·	·	20µM*
CCc1c(C)nc(N)nc1N1N=C1SCC(=O)OC	0.4%	-11.1%	6.4%	22.4%[12.7 µM]	-19.6%
CCOc1ccc(Nc2c(S(=O)(=O)c3ccc(C)cc3)cnc3ccccc23)cc1	9.0%	?	·	-34.0%[59 µM]	?
CSc1ncc(/C=C2/C(=O)NC(=O)N(C3CCCCC3)C2=O)cn1	-19.8%	?	0.0%	?	?
O=C(c1ccco1)N1CCC[C@@]2(CCN(Cc3ccncc3)C2)C1	·	·	·	6.7%[12.7 µM]	·
O=C(c1c[nH]c(C(=O)C(Cl)(Cl)Cl)c1)c1ccccc1Cl	11.4%	?	·	-1.7%[59 µM]	?
Cc1cc(Br)c(NC(=O)CN2CC=C(c3ccccc3)CC2)c(Br)c1	17.8%	·	-10.3%	-7.7%	-32.2%
CC(NS(=O)(=O)c1ccc(CCC(=O)N2CCN(C)CC2)cc1)c1ccccc1 (stereo not given)	23.8%	4.4%	·	-18.8%[12.7 µM]	-17.3%
C=CCn1c(O)c(C(C)=NCCN2CCCCC2)c(=O)[nH]c1=O	25.9%	12.9%	·	?	-18.7%
Nc1nc2ccc(Cl)cc2c2nc(-c3ccco3)nn12	·	-3.9%	·	2.51µM*!	·
COc1ccc(N/N=C/c2c(O)n(-c3cccc(C)c3)c(=O)[nH]c2=O)cc1	4.3%	-13.7%	-7.6%	2.24µM*	-29.6%
